Results on 40 molecules are retold here after PubChem BioAssay.

Tumor necrosis factor receptor superfamily member 10B (Homo sapiens), sequence (O14763 whole entry, looked up): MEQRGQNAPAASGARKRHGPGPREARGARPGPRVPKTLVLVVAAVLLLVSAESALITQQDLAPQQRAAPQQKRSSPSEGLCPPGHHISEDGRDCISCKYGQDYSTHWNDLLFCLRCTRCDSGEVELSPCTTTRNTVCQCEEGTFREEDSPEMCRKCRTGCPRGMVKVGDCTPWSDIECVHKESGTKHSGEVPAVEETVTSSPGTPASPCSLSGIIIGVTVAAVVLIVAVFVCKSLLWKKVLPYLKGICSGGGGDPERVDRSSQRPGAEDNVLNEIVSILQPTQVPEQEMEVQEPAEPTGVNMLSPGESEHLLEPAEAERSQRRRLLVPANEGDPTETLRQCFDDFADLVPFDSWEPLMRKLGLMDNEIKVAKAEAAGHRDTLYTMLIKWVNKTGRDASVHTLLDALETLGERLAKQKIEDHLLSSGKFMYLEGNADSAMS

The first assay has as its target Tumor necrosis factor receptor superfamily member 10B (Homo sapiens) (UniProt O14763). Briefly: viability loss of caspase-8 NB7 cells with TRAIL – with/without TRAIL, luminescence panel, confirmation (AID 651596). The following applies: NB7 neuroblastoma + caspase-8, TRAIL sensitization, NB7 Caspase-8, with TRAIL, mean of runs, at 10 µM, stronger effect = higher value.
For `O=C(CCN1C(=O)c2ccccc2C1=O)Nc1ccc(-c2nc3ccccc3s2)cc1`, the activity came to 44.4%.

`CCC(OC(=O)c1ccc(S(C)(=O)=O)c([N+](=O)[O-])c1)C(=O)NC1C2CC3CC(C2)CC1C3` (stereo not given): the activity was found to be 79.5%.

For the molecule `CCCC(=O)Nc1ccc(C(=O)N/N=C/c2ccc[nH]2)cc1`, the activity worked out at 98.5%.

In the case of `O=C(Nc1cc(S(=O)(=O)N2CCOCC2)ccc1N1CCOCC1)c1ccc([N+](=O)[O-])s1`, the activity was determined as 39.1%.

`CC(NC(=O)CCl)c1ccc(Cl)c(Cl)c1` (stereo not given): the activity stood at 51%.

As to `Cc1ccc(NC(=O)N2CCc3ccccc32)cc1C`, the activity came to 71.9%.

With `O=S1(=O)CC(c2ccccc2)=NN=C(c2ccccc2)C1`, the activity came out at 79%.

Consider `COc1ccc(Oc2c(Cl)cnn(-c3ccc(Cl)c(Cl)c3)c2=O)cc1`, for which the activity amounted to 98.5%.

Regarding `Cc1cccc(/C(N)=N/OC(=O)c2ccc(Cl)cc2Cl)c1`, the activity came out at 97.3%.

For `CCOC(=O)c1ccc(N=c2sc(C(=O)OC)cc(=O)n2-c2ccc(C(=O)OCC)cc2)cc1`, the activity came to 67.6%.

With `Cc1cccc(NC(=O)c2onc3c2CCCC3)n1`, the activity is 85.6%.

`C/C(=N\Nc1nncc2ccccc12)c1cccc(OC(F)F)c1`: the activity is 75.8%.

As for `CCCc1cc(=O)[nH]c(SCC(=O)Nc2sc(C(N)=O)c(C)c2C(=O)OCCOC)n1`, the activity came out at 84.6%.

Take `O=C(Nc1ccccn1)c1onc2c1CCCC2`: the activity came out at 78.8%.

`C(/C=C/c1ccccn1)=C\c1ccccc1`: the activity was 7.58%.

`CCc1ccc2nc(N(CCCN(C)C)C(=O)c3ccc(C(=O)c4ccccc4)cc3)sc2c1`: the activity was 50.6%.

Consider `COc1ccc(CCNc2cc(N3CCN(C(=O)c4ccccc4F)CC3)ccc2[N+](=O)[O-])cc1OC`, for which the activity turned out to be 73.7%.

Regarding `Cc1nc(SCC(=O)Nc2nccs2)c(C#N)c(C)c1C`, the activity was 90.8%.

Take `COc1ccc(/C=C/C(=O)c2c(O)cc(C)oc2=O)c(OC)c1`: the activity amounted to 91.1%.

Take `COc1cc2nc(N3CCNCC3)nc(N)c2cc1OC`: the activity came out at 27.5%.

As to `Cc1ccccc1Nc1nc(N)nc(CCl)n1`, the activity was found to be 98.5%.

On to `COc1ccc(C(=O)Nc2cccc(/C=C/c3nc4ccccc4c(=O)[nH]3)c2)cc1`, for which the activity stood at 73.5%.

`COc1cc(OC)cc(-c2cc3ccc(F)cc3cn2)c1`: the activity turned out to be 65.9%.

In the case of `O=C(CSc1nnc(-c2ccc(O)cc2)o1)Nc1cccc(O)c1`, the activity stood at 50.6%.

For `O=C(NCc1ccccc1)c1c(Cl)nc(Cl)c(Cl)c1Cl`, the activity was found to be 99.8%.

Take `Cc1ccccc1Oc1cc(-n2ncc(Cl)c(Cl)c2=O)ncn1`: the activity came to 99.7%.

Turning to `O=C1CC(c2ccc3c(c2)OCCO3)Oc2ccc([N+](=O)[O-])cc21` (stereo not given), the activity turned out to be 56.3%.

For the molecule `COc1ccc(/C(N)=N/OC(=O)c2ccc(OC)c([N+](=O)[O-])c2)cc1OC`, the activity was 92.1%.

As for `COc1cc(OC)nc(Nc2nc(C(N)Cc3ccc(C(F)(F)F)cc3)cs2)n1` (stereo not given), the activity amounted to 33.2%.

Regarding `CCc1nc(N2CCN(C(=O)CCl)CC2)c2c3c(sc2n1)CC(C)CC3` (stereo not given), the activity amounted to 99.3%.

For `CC(C)(C)Nc1ncnc2c1cnn2-c1ccccc1`, the activity came to 73.8%.

On to `O=C(COc1ccc(CO)cc1Cl)Nc1ccc(F)cc1`, for which the activity was found to be 44.5%.

For the molecule `CN1CCN(c2nc(-c3ccc(C(C)(C)C)cc3)nc3ccccc23)CC1`, the activity is 67.9%.

Turning to `Cc1cc(NC(=O)/C=C/c2ccccc2Cl)n(-c2nc3ccccc3[nH]2)n1`, the activity came out at 78.8%.

For `CCCCN=C1NN=C(c2ccc3c(c2)OCCO3)CS1`, the activity came to 47.9%.

With `C#CCSc1nnc(CSc2nc3ccccc3s2)n1-c1ccccc1`, the activity worked out at 95.3%.

As to `COc1ccc(NC(=O)c2ccc(OC)cc2)cc1`, the activity is 54.2%.

On to `CC(C)C[C@H](NC(=O)c1nc[nH]c1C(=O)N[C@@H](CC(C)C)C(=O)OC(C)(C)C)C(=O)OC(C)(C)C`, for which the activity was found to be 72.4%.

On to `C/C(=N\NC(=O)c1ccccn1)c1ccc(Cl)cc1`, for which the activity is 44%.

For the molecule `CSC(=Nc1ccccc1)N=C(SCc1ccccc1)N(C)C`, the activity is 96.8%.

System in the next assay: not listed separately
The description is as above. Particulars: NB7 neuroblastoma + caspase-8, without TRAIL, NB7 Caspase-8, without TRAIL, mean of runs, at 10 µM.
As to `O=C(CCN1C(=O)c2ccccc2C1=O)Nc1ccc(-c2nc3ccccc3s2)cc1`, the activity was determined as 41.9%.

In the case of `CCC(OC(=O)c1ccc(S(C)(=O)=O)c([N+](=O)[O-])c1)C(=O)NC1C2CC3CC(C2)CC1C3` (stereo not given), the activity was 97.7%.

For the molecule `CCCC(=O)Nc1ccc(C(=O)N/N=C/c2ccc[nH]2)cc1`, the activity was determined as 97.8%.

Take `O=C(Nc1cc(S(=O)(=O)N2CCOCC2)ccc1N1CCOCC1)c1ccc([N+](=O)[O-])s1`: the activity is 41.4%.

With `CC(NC(=O)CCl)c1ccc(Cl)c(Cl)c1` (stereo not given), the activity was found to be 81.5%.

As to `Cc1ccc(NC(=O)N2CCc3ccccc32)cc1C`, the activity amounted to 66.1%.

`O=S1(=O)CC(c2ccccc2)=NN=C(c2ccccc2)C1`: the activity is 75.8%.

As to `COc1ccc(Oc2c(Cl)cnn(-c3ccc(Cl)c(Cl)c3)c2=O)cc1`, the activity came to 99.1%.

For `Cc1cccc(/C(N)=N/OC(=O)c2ccc(Cl)cc2Cl)c1`, the activity came out at 91.8%.

With `CCOC(=O)c1ccc(N=c2sc(C(=O)OC)cc(=O)n2-c2ccc(C(=O)OCC)cc2)cc1`, the activity was found to be 37.6%.

Consider `Cc1cccc(NC(=O)c2onc3c2CCCC3)n1`, for which the activity was 89.4%.

For `C/C(=N\Nc1nncc2ccccc12)c1cccc(OC(F)F)c1`, the activity was found to be 72.8%.

Take `CCCc1cc(=O)[nH]c(SCC(=O)Nc2sc(C(N)=O)c(C)c2C(=O)OCCOC)n1`: the activity worked out at 86.4%.

On to `O=C(Nc1ccccn1)c1onc2c1CCCC2`, for which the activity amounted to 78.2%.

Take `C(/C=C/c1ccccn1)=C\c1ccccc1`: the activity is 14.6%.

In the case of `CCc1ccc2nc(N(CCCN(C)C)C(=O)c3ccc(C(=O)c4ccccc4)cc3)sc2c1`, the activity was 18.7%.

With `COc1ccc(CCNc2cc(N3CCN(C(=O)c4ccccc4F)CC3)ccc2[N+](=O)[O-])cc1OC`, the activity is 64.7%.

With `Cc1nc(SCC(=O)Nc2nccs2)c(C#N)c(C)c1C`, the activity came to 92.1%.

On to `COc1ccc(/C=C/C(=O)c2c(O)cc(C)oc2=O)c(OC)c1`, for which the activity was 92.5%.

As to `COc1cc2nc(N3CCNCC3)nc(N)c2cc1OC`, the activity worked out at 0.125%.

As to `Cc1ccccc1Nc1nc(N)nc(CCl)n1`, the activity turned out to be 96.2%.

For `COc1ccc(C(=O)Nc2cccc(/C=C/c3nc4ccccc4c(=O)[nH]3)c2)cc1`, the activity is 60.9%.

On to `COc1cc(OC)cc(-c2cc3ccc(F)cc3cn2)c1`, for which the activity came out at 60.2%.

In the case of `O=C(CSc1nnc(-c2ccc(O)cc2)o1)Nc1cccc(O)c1`, the activity turned out to be 55.7%.

Consider `O=C(NCc1ccccc1)c1c(Cl)nc(Cl)c(Cl)c1Cl`, for which the activity was found to be 99.9%.

On to `Cc1ccccc1Oc1cc(-n2ncc(Cl)c(Cl)c2=O)ncn1`, for which the activity amounted to 99.5%.

For `O=C1CC(c2ccc3c(c2)OCCO3)Oc2ccc([N+](=O)[O-])cc21` (stereo not given), the activity was found to be 55.9%.

As for `COc1ccc(/C(N)=N/OC(=O)c2ccc(OC)c([N+](=O)[O-])c2)cc1OC`, the activity was found to be 84.7%.

On to `COc1cc(OC)nc(Nc2nc(C(N)Cc3ccc(C(F)(F)F)cc3)cs2)n1` (stereo not given), for which the activity is 77.7%.

Take `CCc1nc(N2CCN(C(=O)CCl)CC2)c2c3c(sc2n1)CC(C)CC3` (stereo not given): the activity is 91.5%.

For the molecule `CC(C)(C)Nc1ncnc2c1cnn2-c1ccccc1`, the activity was 69.5%.

Consider `O=C(COc1ccc(CO)cc1Cl)Nc1ccc(F)cc1`, for which the activity amounted to 47.6%.

Turning to `CN1CCN(c2nc(-c3ccc(C(C)(C)C)cc3)nc3ccccc23)CC1`, the activity amounted to 69.6%.

With `Cc1cc(NC(=O)/C=C/c2ccccc2Cl)n(-c2nc3ccccc3[nH]2)n1`, the activity came out at 82.4%.

Take `CCCCN=C1NN=C(c2ccc3c(c2)OCCO3)CS1`: the activity was 31.8%.

Turning to `C#CCSc1nnc(CSc2nc3ccccc3s2)n1-c1ccccc1`, the activity turned out to be 94.8%.

As to `COc1ccc(NC(=O)c2ccc(OC)cc2)cc1`, the activity amounted to 42.5%.

`CC(C)C[C@H](NC(=O)c1nc[nH]c1C(=O)N[C@@H](CC(C)C)C(=O)OC(C)(C)C)C(=O)OC(C)(C)C`: the activity came out at 63.2%.

As to `C/C(=N\NC(=O)c1ccccn1)c1ccc(Cl)cc1`, the activity is 46%.

For the molecule `CSC(=Nc1ccccc1)N=C(SCc1ccccc1)N(C)C`, the activity came out at 98.5%.
